Among the data in PubChem BioAssay AID602410 (Johns Hopkins Ion Channel Center, 2012) are B-score values, retold here.

Screen size: about 340,000 compounds; about 2,800 (0.82%) were called active. The sample holds actives, similar compounds and a random draw of the others, so the mix is not that of the screen.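 How the source made its calls: active means B-score under library mean minus 4 SD, starting fluorescence ratio at most library mean plus 5 SD; inactive means the rest.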

In the assay the target is Potassium channel subfamily K member 3 (Homo sapiens) (UniProt O14649). Kind of assay: blockers of TASK1 two-pore potassium channel – CHO cells, FluxOR thallium flux, B-score, primary screen (AID 602410).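 On B-score: more negative B-score means stronger inhibition of thallium flux through KCNK3.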 The conditions noted are these: CHO-KCNK3 thallium flux, FluxOR fluorescence, at 10 µM; active compounds read low.
Chain of Potassium channel subfamily K member 3 (Homo sapiens) (O14649 whole entry, looked up): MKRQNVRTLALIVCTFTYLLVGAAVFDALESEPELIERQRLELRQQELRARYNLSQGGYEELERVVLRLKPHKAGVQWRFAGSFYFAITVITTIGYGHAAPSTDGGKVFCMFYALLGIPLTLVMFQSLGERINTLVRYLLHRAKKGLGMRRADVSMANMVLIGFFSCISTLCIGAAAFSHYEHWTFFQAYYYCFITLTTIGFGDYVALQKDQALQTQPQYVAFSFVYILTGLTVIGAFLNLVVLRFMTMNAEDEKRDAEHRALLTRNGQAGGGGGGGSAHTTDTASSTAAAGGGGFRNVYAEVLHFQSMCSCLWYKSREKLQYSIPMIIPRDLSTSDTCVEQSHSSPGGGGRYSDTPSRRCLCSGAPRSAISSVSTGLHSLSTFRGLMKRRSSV
In the case of `Cc1ccc(O)c(CNc2nc3ccccc3[nH]2)c1`, the B-score result was “inactive”. With `COC(=O)c1ccccc1N=Nc1c(C)[nH][nH]c1=O`, the B-score entry is “inactive”. Regarding `O=C(COc1ccc2c(C(F)(F)F)cc(=O)oc2c1)Nc1ccc2c(c1)OCCO2`, the B-score result is “inactive”. Take `COc1cccc2cc(C(C)N(CCCN3CCOCC3)C(=O)Nc3ccc(Cl)cc3)oc12` (stereo not given): the B-score was -10.2 (active). To `CSCc1cc(N2CCOCC2)nc(SCc2ccc(Cl)cc2Cl)n1` belongs “inactive”. In the case of `O=C(Cc1ccc(S(=O)(=O)N2CCOCC2)s1)Nc1ccc(Br)c(C(F)(F)F)c1`, the B-score is -9.72 (active). For `Cc1cc(O)c(NC(=O)c2ccc(C)c([N+](=O)[O-])c2)cc1C`, the B-score entry was “inactive”.

As for `COc1ccc2c(Cl)c(C(=O)NCc3ccco3)sc2c1`, the B-score result was “inactive”. With `O=C1CCC[C@@H]2CC(N3CCCCC3)C[C@@H]3CCN1[C@H]23` (stereo not given in full), the B-score result was “inactive”. Turning to `COc1ccccc1N1CCN(C(=O)c2cn(-c3ccccc3)nc2-c2cccnc2)CC1`, the B-score entry is “inactive”.

For the compound `COc1ccc(C(C)=O)cc1CN1C(=O)NC2(CCCCC2C)C1=O` (stereo not given), the B-score entry was “inactive”. Turning to `COc1ccc(C(=O)CSc2nnnn2C)c(OC)c1`, the B-score entry is “inactive”. Regarding `CCNC(=O)CC1C(=O)N(c2ccc(OC)cc2)C(=O)N1CCOC` (stereo not given), the B-score entry was “inactive”.

As for `O=S(=O)(NC1CCCCC1N1CCCCC1)c1ccc(Cl)cc1` (stereo not given), the B-score entry was “inactive”. The same measure for `CC(C(=O)NC1CCCC1)N(c1ccc(Oc2ccccc2)cc1)S(C)(=O)=O` (stereo not given): “inactive”; for `CCOC(=O)CSc1nc2c(c(=O)n(Cc3ccccc3Cl)c(=O)n2C)n1C`: “inactive”; for `N#Cc1ccc(S(=O)(=O)NCC(=O)OCC(=O)NCCc2ccccc2)cc1`: -11.3 (active). Regarding `Cc1onc(-c2ccccc2)c1C(=O)N=C(N)c1ccc(Cl)cc1`, the B-score result is “inactive”. In the case of `CCOC(=O)c1cc2cc(-c3c(C(=O)OCC)oc4cc(O)cc(O)c4c3=O)ccc2o1`, the B-score is -9.55 (active). For `Cc1cc(C)cc(C(=O)NCCN2CCOCC2)c1`, the B-score entry is “inactive”. As to `Cc1cc(OCCCCOc2ccc(C#N)cc2)ccc1[N+](=O)[O-]`, the B-score is -9.68 (active).

On to `COc1ccc(Cl)cc1NC(=O)NC(C)C(C)(C)C` (stereo not given), for which the B-score result is “inactive”. For `CC(C)N(C(=O)CN1CCN(S(=O)(=O)c2ccc(Br)s2)CC1)C(C)C`, the B-score entry was “inactive”. For the compound `CC(C)CCNC(=O)CN(C(=O)Cn1nnc(-c2ccc(F)cc2)n1)C1CCCC1`, the B-score entry is “inactive”. Turning to `COc1ccccc1N1CCN(/N=C\C(Br)=C\c2ccccc2)CC1`, the B-score is -9.41 (active). The same measure for `Cc1nn(CC(=O)Nc2ccc(N(C)C)cc2)c(C)c1[N+](=O)[O-]`: “inactive”; for `Cc1cc(NC(=O)C(C)SCC(=O)Nc2ccccc2N2CCCCC2)no1` (stereo not given): “inactive”; for `Cc1cccc2c1-c1sc(C(=O)NCCCN3CCc4ccccc4C3)cc1CO2`: -9.55 (active). In the case of `O=C(c1ccc(F)cc1)C1CCN(Cc2cn[nH]c2-c2ccccc2)CC1`, the B-score entry is “inactive”. In the case of `CCC(C)(C)NC(=O)/C=C/c1cc(OC)c(OC)c(S(=O)(=O)N2CCc3ccccc32)c1`, the B-score entry was “inactive”. To `O=C(Cc1ccc(S(=O)(=O)N2CCOCC2)s1)NCCC(c1ccccc1)c1ccccc1` belongs “inactive”.

As for `O=C(c1cccc(S(=O)(=O)Nc2ccccc2Cl)c1)N1CCN(C(=O)c2ccco2)CC1`, the B-score result was “inactive”.

Turning to `COc1cccc(C(=O)Nc2cc3c(cc2Br)OCCCO3)c1`, the B-score result is “inactive”. To `CCN(CC(=O)NCc1ccc(F)cc1)S(=O)(=O)c1ccc(Cl)s1` belongs “inactive”; to `Clc1cccc(-c2nc(NCC3CCCO3)c3ccccc3n2)c1` (stereo not given), -10.2 (active); to `Cc1ccnc(N2C(=O)c3ccccc3C2Nc2ccc3c(c2)OCCO3)c1` (stereo not given), “inactive”. Turning to `CCOc1ccc2[nH]c(=O)c(CN(Cc3nnnn3Cc3ccccc3)CC3CCCO3)cc2c1` (stereo not given), the B-score entry was “inactive”. Turning to `OC(CN=c1sc2ccccc2n1CC(O)COc1ccccc1)COc1ccccc1` (stereo not given), the B-score is -12.6 (active).

Regarding `C[C@H](O)[C@@H]1C(=O)N2CCc3ccc(N4CCOCC4)cc3[C@@H]2C[C@@H]1N(C)C(=O)C(C)(C)C`, the B-score result is “inactive”. To `COC(=O)c1sc(SC)c(S(=O)(=O)C(C)C)c1N/N=C(\C#N)S(=O)(=O)c1ccccn1` belongs “inactive”; to `COc1ccc(N2CCN(CCNC(=O)Nc3cc(Cl)ccc3Cl)CC2)cc1`, “inactive”; to `CC1(C)CC(N2CCN(C(c3ccccc3)c3ccccc3)CC2)=CC(=[N+]2CCCCC2)C1`, -8.86 (active). For `COc1ccc(-c2c(NC(=O)c3ccco3)oc3ccc(Cl)cc3c2=O)cc1`, the B-score entry was “inactive”.

For the compound `CS(=O)(=O)c1ccc(-c2nnn(CC(=O)Nc3ccc4c(c3)OCCO4)n2)cc1`, the B-score entry is “inactive”. For the compound `CN(Cc1ccccc1)C(=O)c1ccc(COc2ccccc2)cc1`, the B-score result is “inactive”. The same measure for `CCCCCCCCCCCCN1C(=O)CSC1c1cccnc1` (stereo not given): -18.4 (active); for `O=Cc1c(Cl)cccc1Cl`: “inactive”; for `COCCn1c(=O)[nH]c2cc(C(=O)NCc3cccnc3)ccc2c1=O`: “inactive”. Consider `COc1ccc(CCNC(=O)c2ccccc2OCc2ccccc2)cc1`, for which the B-score entry is “inactive”. Regarding `O=C(Nc1ccccc1N1CCCC1)c1ccc2ccccc2c1`, the B-score was -8.97 (active). Turning to `O=C(c1cc(-c2cccc(O)c2)on1)N1CCc2ccccc2C1`, the B-score result is “inactive”.

On to `CC(=O)N1c2ccc(S(=O)(=O)N3CCC(C(=O)N4CCN(c5ccccc5)CC4)CC3)cc2CC1C` (stereo not given), for which the B-score result was “inactive”.

For the compound `COc1cccc(/C=N/Nc2ccc(S(=O)(=O)Nc3ccccc3C(=O)O)cc2[N+](=O)[O-])c1O`, the B-score entry was “inactive”. Regarding `O=C(c1cc(COc2cccc(C(F)(F)F)c2)on1)N1CCSCC1`, the B-score result is “inactive”. For the compound `CN(C)CCN(C(=O)C1CCCCC1)c1nc2cc3c(cc2s1)OCO3`, the B-score entry is “inactive”.

Take `Cc1ccc(S(=O)(=O)N2CCN(CC(=O)N/N=C/c3ccc(Br)s3)CC2)cc1`: the B-score result was “inactive”. Turning to `Cc1cc(=O)oc2c(C)c(OC(C)C(=O)NC3CCN(Cc4ccccc4)CC3)ccc12` (stereo not given), the B-score result was “inactive”.

Regarding `CCCC(C)c1nnc(NC(=O)C2CC(=O)N(c3ccc(OCC)cc3)C2)s1` (stereo not given), the B-score result was “inactive”. With `COc1ccc2sc(-c3ccc(N(C)C)cc3)c(C#CCO)c2c1`, the B-score result was “inactive”.

Regarding `O=C(CSc1ccccc1)Nc1cc(Cl)ccc1Oc1ccccc1`, the B-score result was “inactive”. For `C/C(CC(C)C)=N\Oc1nc(C)cc(C)n1`, the B-score result is “inactive”. With `O=C(Nc1ccccc1)O/N=C1\CCCCC1c1ccc([N+](=O)[O-])cc1[N+](=O)[O-]` (stereo not given), the B-score is -9.88 (active). `CC(=O)Nc1ccc(NC(=O)C(C)OC(=O)c2ccccc2C(=O)c2ccc(Cl)c([N+](=O)[O-])c2)cc1` (stereo not given): the B-score result was “inactive”. `O=C(NCc1ccco1)C(=O)c1cn(CC(=O)N2CCCCCC2)c2ccccc12`: the B-score entry is “inactive”.

In the case of `CC(NCC(=O)Nc1cc(Cl)cc(Cl)c1)c1ccccc1` (stereo not given), the B-score entry was “inactive”.

As for `O=C(N/N=C/c1ccoc1)c1ccc(Cl)cc1Cl`, the B-score entry is “inactive”.

For the compound `Nc1nnc2c(C(F)(F)F)nc3ccccc3n12`, the B-score entry is “inactive”. To `CC(=O)c1c(C)c[nH]c1C` belongs “inactive”; to `CCCNC(=O)CSc1nc(Cc2ccccc2)nc2ccccc12`, “inactive”; to `N#Cc1c(NC(=O)CSc2nc3ccccc3c(=O)n2Cc2ccco2)sc2c1CCCC2`, “inactive”. For the compound `CCN(CC(=O)Nc1ccc2c(c1)OCCO2)Cc1cc(=O)oc2cc(C)c(C)cc12`, the B-score was -8.72 (active). Take `CC(C(=O)c1ccc(-c2ccccc2)cc1)[n+]1cccc(Br)c1` (stereo not given): the B-score entry was “inactive”. Turning to `CCCC(c1nnnn1C(C)(C)C)N1CCN(Cc2ccccc2)CC1` (stereo not given), the B-score result was “inactive”. The same measure for `c1ccc(C(c2ccccc2)N2CCN(Cc3nnnn3C3CCCCC3)CC2)cc1`: -10.8 (active); for `Cc1nnc(C)c2c(C)n(N)c(C)c12`: “inactive”; for `O=C(NC(=S)N1CCCCC1c1cccnc1)c1ccccc1` (stereo not given): “inactive”.

As for `CCc1cc(C(N)=O)c(NC(=O)c2ccc(OC)cc2)s1`, the B-score entry is “inactive”. In the case of `CC(C)(C)OC(=O)Nc1ccc([C@@H](NC(=O)OC(C)(C)C)C(=O)OC(C)(C)C)cc1`, the B-score result is “inactive”. In the case of `CCOC(=O)C1=C(CN2CCc3ccccc32)NC(=O)NC1c1cc(C)ccc1C` (stereo not given), the B-score entry was “inactive”.

Take `COc1ccccc1-c1c(C#N)c(N)nc2c1CCC2`: the B-score result is “inactive”. Regarding `CN(C)S(=O)(=O)c1ccc(NC(=O)COC(=O)Cn2[nH]c(=O)c3ccccc3c2=O)cc1`, the B-score entry is “inactive”. Regarding `CC(Sc1nc2ccccc2c(=O)n1Cc1ccco1)C(=O)c1ccccc1` (stereo not given), the B-score was -8.93 (active). To `CCSc1nsc(NC(=O)Nc2cccc(C(C)=O)c2)n1` belongs “inactive”; to `CSc1cccc(NC(=O)C2CCCN2S(=O)(=O)c2ccc3c(c2)CCC(=O)N3)c1` (stereo not given), “inactive”.

On to `CCOc1ccc(C2c3[nH]c4ccccc4c3CCN2Cc2cn(CC)nc2C)cc1` (stereo not given), for which the B-score entry is “inactive”. With `Cc1ccc(C(=O)Nc2ccc3c(c2)OCCO3)cc1S(=O)(=O)N1CCOCC1`, the B-score result is “inactive”. To `O=C(CCNS(=O)(=O)c1ccccc1C(F)(F)F)NCc1ccc2c(c1)OCO2` belongs “inactive”; to `O=C1CCCN2N=C(SCC(=O)Nc3ccc(Br)cc3)SC2=N1`, “inactive”. For the compound `CCOC(=O)N1CCN(Cc2nc3cc(NC(=O)CC)ccc3n2CC)CC1`, the B-score entry was “inactive”. As for `COC(c1ccccc1)c1nnc(CCC(=O)N2CCN(CCOc3ccccc3)CC2)o1` (stereo not given), the B-score entry was “inactive”. As for `COc1ccc(N2CCN(C3CCCCC3NS(=O)(=O)c3ccccc3)CC2)cc1` (stereo not given), the B-score result was “inactive”. With `Cc1cccc(-c2nc3ccc(C(=O)NCCN4CCN(C)CC4)cc3nc2-c2cccc(C)c2)c1`, the B-score was -9.46 (active).

With `CCCCn1c(N)c(N(CCOC)C(=O)c2cccc(S(=O)(=O)N(C)c3ccccc3)c2)c(=O)[nH]c1=O`, the B-score result is “inactive”. For `CCOC(=O)c1cc(=O)c2ccc(OCc3ccccc3)cc2o1`, the B-score result is “inactive”. The same measure for `CN(C)S(=O)(=O)c1cccc(NC(=O)Cc2ccsc2)c1`: “inactive”; for `COc1cccc(C(=O)NCCSc2ccc(Br)cc2)c1`: -8.94 (active). To `O=C(Cn1nc(CNc2ccc(Cl)cc2)[n+]2c1CCCCC2)c1ccc(Cl)cc1` belongs “inactive”; to `COc1ccc(Cl)cc1C=CC=Nc1ccc(S(N)(=O)=O)cc1`, “inactive”; to `CC1CN(CCOc2ccccc2[N+](=O)[O-])CC(C)O1` (stereo not given), “inactive”. As for `CCn1c(CSc2nncn2-c2ccc(OC)cc2)nc2cc(S(=O)(=O)N(C)C)ccc21`, the B-score result is “inactive”.

`CCOc1ccc(C2c3[nH]c4ccccc4c3CCN2Cc2cccn2-c2ncccn2)cc1` (stereo not given): the B-score is -8.75 (active). As for `CCc1nc(SCC(=O)NNC(=O)c2ccc(C)cc2)c2ccccc2n1`, the B-score is -8.73 (active). Consider `COc1ccc(C(c2nnnn2C2CCCCC2)N2CCN(c3ccccc3F)CC2)cc1` (stereo not given), for which the B-score entry was “inactive”. The same measure for `CCCCC(NC(=O)c1cccc(Br)c1)C(=O)O` (stereo not given): “inactive”; for `CCc1ccc(-n2c(=S)sc3c(=O)n(-c4ccccc4OC)c(=S)[nH]c32)cc1`: -11 (active).
